From PubChem BioAssay (NCATS)
Records with an inconclusive call do not appear. Active and inactive are the calls of the source. Calls follow the shape of the full dose curve; tested in HEK293 reporter line.

Assay: qHTS for Inhibitors of the Functional Ribonucleoprotein Complex (vRNP) of Lassa (LASV) Arenavirus: Viability assay - alamar blue signal for LASV Primary Screen (AID 1347083)
Conditions: cell viability, alamar blue fluorescence (LASV minigenome counter-screen); series mostly up to 57.5 µM; activity change, negative = reduced viability: at the top concentration
% is scaled to controls: 0 for no effect and ±100 for the full control effect.
Also: nearly all actives have a fitted effect of over 80% in size.

| Compound | activity change, negative = reduced viability | Potency |
| --- | --- | --- |
| Nc1ccc(/C=C/c2ccc(N)cc2S(=O)(=O)O)c(S(=O)(=O)O)c1 | 3.69% [at 0.757 µM] (inactive) |  |
| Nc1ccc(S(=O)(=O)NCc2ccccc2)cc1 | 1.68% (inactive) |  |
| CC(C)NCC(O)c1cc(O)cc(O)c1 (stereo not drawn) |  | inactive |
| CC(CCc1ccccc1)NCC(O)c1ccc(O)c(C(N)=O)c1 (stereo not drawn) | 1.57% (inactive) |  |
| Cc1ccccc1C(=O)N1CC/C(=N\OS(=O)(=O)O)c2ccc(Cl)cc21 | 14.4% (inactive) |  |
| O=C(CO)[C@@H](O)[C@H](O)[C@@H](O)CO | 15.2% (inactive) |  |
| CCCCCCCCCCCC(=O)[O][Sn]([CH2]CCC)([CH2]CCC)[O]C(=O)CCCCCCCCCCC | 3.03% (inactive) |  |
| COCCOC(=O)C1=C(C)NC(C)=C(C(=O)OC(C)C)C1c1cccc([N+](=O)[O-])c1 (stereo not drawn) |  | inactive |
| CC(C)(Sc1cc(C(C)(C)C)c(O)c(C(C)(C)C)c1)Sc1cc(C(C)(C)C)c(O)c(C(C)(C)C)c1 | 0.157% (inactive) |  |
| CCC(C(=O)NC(=O)NC(C)=O)c1ccccc1 (stereo not drawn) | 2.97% (inactive) |  |
| NC(Cc1ccc(Cl)cc1)C(=O)O (stereo not drawn) |  | inactive |
| COc1ccc2cc([C@H](C)C(=O)O)ccc2c1 |  | inactive |
| FC1(F)C(F)(F)C(F)(F)C2(F)C(F)(F)C(F)(F)C(F)(F)C(F)(F)C2(F)C1(F)F (stereo not drawn) | 6.45% (inactive) |  |
| OC[C@H]1O[C@H](O[C@]2(CCl)O[C@H](CCl)[C@@H](O)[C@@H]2O)[C@H](O)[C@@H](O)[C@H]1Cl | 1.63% (inactive) |  |
| CC(C)C(=O)c1c(C(C)C)nn2ccccc12 |  | inactive |
| O=C(Cn1ccnc1[N+](=O)[O-])NCc1ccccc1 | 6.74% (inactive) |  |
| Cc1ccc(C(=O)c2ccc(CC(=O)O)n2C)cc1 | 4.81% (inactive) |  |
| CCCCCCCC/C=C/C(=O)O | -7.68% (inactive) |  |
| CCCC(=O)O[C@]1(C(=O)COC(=O)CC)CC[C@H]2[C@@H]3CCC4=CC(=O)CC[C@]4(C)[C@H]3[C@@H](O)C[C@@]21C | -90.7% [at 24.7 µM] (inactive) |  |
| O=C(Oc1ccccc1)c1ccccc1O | 13.4% (inactive) |  |

Assay: qHTS for Inhibitors of the Functional Ribonucleoprotein Complex (vRNP) of Lymphocytic Choriomeningitis Arenaviruses (LCMV): Viability assay - alamar blue signal for LCMV Primary Screen (AID 1347085)
Conditions: alamar blue viability counter-screen, LCMV vRNP screen cells; series mostly up to 57.5 µM; activity change, negative = lower viability: at the top concentration

| Compound | activity change, negative = lower viability | Potency |
| --- | --- | --- |
| Cc1cc2c(cc1S(N)(=O)=O)S(=O)(=O)CCC2 | 7.33% (inactive) |  |
| Cc1ccsc1/C=C/C1=NCCCN1C | 9.18% (inactive) |  |
| C[C@H]1O[C@@H](n2cc(F)c(=O)[nH]c2=O)[C@H](O)[C@@H]1O | 6.42% (inactive) |  |
| CN(CC1(C)CCCO1)S(=O)(=O)c1ccc(Cl)c(S(N)(=O)=O)c1 (stereo not drawn) | -0.664% (inactive) |  |
| CCCc1nn(C)c2c(=O)[nH]c(-c3cc(S(=O)(=O)N4CCN(C)CC4)ccc3OCC)nc12 |  | inactive |
| O=C(O)c1ccccc1Nc1cccc(C(F)(F)F)c1 | 7.81% (inactive) |  |
| CS(=O)(=O)c1ccc([C@@H](O)[C@@H](CO)NC(=O)C(Cl)Cl)cc1 | 20.9% (inactive) |  |
| Cc1scc2c1N(C(=O)CN1CCN(C)CC1)c1ccccc1NC2=O |  | inactive |
| CC(=O)O[C@@H]1CC2C3CCc4cc(OC(=O)c5ccccc5)ccc4C3CCC2(C)[C@H]1OC(C)=O (stereo partly drawn) | 0.775% (inactive) |  |
| CCCCCC=CCC=CCCCCCCCC(=O)OCC | -0.334% (inactive) |  |
| C[N+]1(C)[C@@H]2CC(OC(=O)[C@H](CO)c3ccccc3)C[C@H]1[C@@H]1O[C@@H]12 (stereo partly drawn) | 10.2% (inactive) |  |
| CC(C(=O)O)c1ccc2c(c1)[nH]c1ccc(Cl)cc12 (stereo not drawn) | 11% (inactive) |  |
| O=C(O)c1[nH]n(-c2ccc(S(=O)(=O)O)cc2)c(=O)c1N=Nc1ccc(S(=O)(=O)O)cc1 | 8.88% (inactive) |  |
| Cc1ncc(CO)c(CN)c1O | 10.3% (inactive) |  |
| CNCCCC12CCC(c3ccccc31)c1ccccc12 |  | inactive |
| C/C(=C(\CCO)SS/C(CCO)=C(\C)N(C=O)Cc1cnc(C)nc1N)N(C=O)Cc1cnc(C)nc1N | 6.34% (inactive) |  |
| NC1CCN(c2cccc(Cl)n2)CC1 |  | inactive |
| CCC[C@@H]1C[C@@H](C(=O)N[C@@H]([C@H]2O[C@H](SC)[C@H](O)[C@@H](O)[C@H]2O)[C@@H](C)O)N(C)C1 |  | inactive |
| Nc1ccc(/C=C/c2ccc(N)cc2S(=O)(=O)O)c(S(=O)(=O)O)c1 | 0.0811% [at 0.757 µM] (inactive) |  |

| Compound | activity change, negative = lower viability | Potency |
| --- | --- | --- |
| Nc1ccc(S(=O)(=O)NCc2ccccc2)cc1 | 0.0915% (inactive) |  |
| CC(C)NCC(O)c1cc(O)cc(O)c1 (stereo not drawn) |  | inactive |
| CC(CCc1ccccc1)NCC(O)c1ccc(O)c(C(N)=O)c1 (stereo not drawn) | -0.153% (inactive) |  |
| Cc1ccccc1C(=O)N1CC/C(=N\OS(=O)(=O)O)c2ccc(Cl)cc21 | 8.48% (inactive) |  |
| O=C(CO)[C@@H](O)[C@H](O)[C@@H](O)CO | 11% (inactive) |  |
| CCCCCCCCCCCC(=O)[O][Sn]([CH2]CCC)([CH2]CCC)[O]C(=O)CCCCCCCCCCC | 0.668% (inactive) |  |
| COCCOC(=O)C1=C(C)NC(C)=C(C(=O)OC(C)C)C1c1cccc([N+](=O)[O-])c1 (stereo not drawn) |  | inactive |
| CC(C)(Sc1cc(C(C)(C)C)c(O)c(C(C)(C)C)c1)Sc1cc(C(C)(C)C)c(O)c(C(C)(C)C)c1 | -12.4% (inactive) |  |
| CCC(C(=O)NC(=O)NC(C)=O)c1ccccc1 (stereo not drawn) | 0.179% (inactive) |  |
| NC(Cc1ccc(Cl)cc1)C(=O)O (stereo not drawn) |  | inactive |
| COc1ccc2cc([C@H](C)C(=O)O)ccc2c1 |  | inactive |
| FC1(F)C(F)(F)C(F)(F)C2(F)C(F)(F)C(F)(F)C(F)(F)C(F)(F)C2(F)C1(F)F (stereo not drawn) | -6.5% (inactive) |  |
| OC[C@H]1O[C@H](O[C@]2(CCl)O[C@H](CCl)[C@@H](O)[C@@H]2O)[C@H](O)[C@@H](O)[C@H]1Cl | 7.07% (inactive) |  |
| CC(C)C(=O)c1c(C(C)C)nn2ccccc12 |  | inactive |
| O=C(Cn1ccnc1[N+](=O)[O-])NCc1ccccc1 | 0.463% (inactive) |  |
| Cc1ccc(C(=O)c2ccc(CC(=O)O)n2C)cc1 | -2.13% (inactive) |  |
| CCCCCCCC/C=C/C(=O)O | -1.68% (inactive) |  |
| CCCC(=O)O[C@]1(C(=O)COC(=O)CC)CC[C@H]2[C@@H]3CCC4=CC(=O)CC[C@]4(C)[C@H]3[C@@H](O)C[C@@]21C | -107% [at 24.7 µM] (inactive) |  |
| O=C(Oc1ccccc1)c1ccccc1O | 17.3% (inactive) |  |
